Bioassay records: PubChem, National Center for Advancing Translational Sciences (NCATS)
ELG1 DNA repair – qHTS screen for small molecules that inhibit ELG1-dependent DNA repair in human embryonic kidney (HEK293T) cells expressing luciferase-tagged ELG1. Potency, µM (highest dose often 46.1 µM), inactives show at the highest dose activity change, negative = inhibition, usual class: inhibitors. 2.3% of 330,000 active. HEK293T ELG1-luciferase reporter, luminescence, 16 h; DNA damage induced by 5-fluorouridine; also: potency is read from the fitted curve at half-maximal effect; nearly all actives have a fitted effect of over 55% in size
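Step one: seed 2,000 cells per well. Step two: pin-transfer compound or DMSO alongside 5-fluorouridine. Step three: incubate 16 hr, 37 °C, 5% CO2. Step four: add ONE-Glo, wait 30 min, read luminescence.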
TSHR antag – Antagonists of the Thyroid Stimulating Hormone Receptor: HTS campaign; activity change, negative = inhibition, % at 11.5 µM; TSHR-expressing cells, TSH-stimulated cAMP HTRF, 2 h; stronger effect = lower value; AID 504810, 2011; 0.2% of 330,000 active; Thyrotropin receptor (Homo sapiens), P16473;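 active = activity change below a set negative limit, meaning inhibition stronger than a set level, cut at about -70% in these data; inconclusive = activity change between two set negative limits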
Target sequence (P16473 whole entry, looked up): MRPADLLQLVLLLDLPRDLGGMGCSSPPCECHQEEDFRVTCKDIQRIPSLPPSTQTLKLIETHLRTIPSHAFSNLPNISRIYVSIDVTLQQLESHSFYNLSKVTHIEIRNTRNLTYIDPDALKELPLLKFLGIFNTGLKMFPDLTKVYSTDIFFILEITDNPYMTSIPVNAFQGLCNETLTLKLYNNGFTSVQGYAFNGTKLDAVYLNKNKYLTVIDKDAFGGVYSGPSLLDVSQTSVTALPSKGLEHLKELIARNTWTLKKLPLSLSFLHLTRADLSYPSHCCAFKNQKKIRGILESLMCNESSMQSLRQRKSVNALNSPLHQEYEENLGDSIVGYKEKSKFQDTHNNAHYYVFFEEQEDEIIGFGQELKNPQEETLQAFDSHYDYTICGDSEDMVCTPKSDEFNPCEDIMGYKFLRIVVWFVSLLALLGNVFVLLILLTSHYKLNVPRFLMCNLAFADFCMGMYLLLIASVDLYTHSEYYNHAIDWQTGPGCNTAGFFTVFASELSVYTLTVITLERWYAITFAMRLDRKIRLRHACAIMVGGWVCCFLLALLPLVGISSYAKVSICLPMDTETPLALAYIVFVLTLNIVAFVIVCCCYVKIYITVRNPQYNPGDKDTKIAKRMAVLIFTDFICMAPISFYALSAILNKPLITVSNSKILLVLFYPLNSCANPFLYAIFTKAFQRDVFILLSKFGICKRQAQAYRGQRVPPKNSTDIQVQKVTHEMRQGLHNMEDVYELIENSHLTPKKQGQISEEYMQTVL
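TSHR-expressing cells were treated with compounds, then stimulated with TSH at EC80 (4nM final) for 2 hours at 37 deg C. Cellular cAMP was measured by HTRF competition between lysate cAMP and cAMP-d2 for a cryptate-labelled anti-cAMP antibody.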
RORgamma inh – qHTS for inhibitors of ROR gamma transcriptional activity. Nuclear receptor ROR-gamma (Mus musculus), P51450. AID 2551, 2010. 5.4% of 310,000 active. Potency, µM (highest dose often 53.6 µM), for inactives: at the highest dose activity change, negative = inhibition, hits mostly inhibitors. Drosophila S2 Gal4-RORgamma UAS-luciferase reporter, 20 h; also: potency is read from the fitted curve at half-maximal effect; nearly all actives have a fitted effect of over 60% in size
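A Gal4/UAS one-hybrid system in insect cells: metallothionein-promoter Gal4–ROR gamma fusion plus Photinus luciferase reporter. Copper sulfate 700 uM final, 20 hr ambient incubation, luminescent detection after 10 min with reagent.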
VP16 counter – VP16 counterscreen qHTS for inhibitors of ROR gamma transcriptional activity. Drosophila S2 Gal4-VP16 UAS-luciferase, luminescence, 20 h. AID 2546, 2010. 3.5% of 310,000 active. Potency, µM (series often up to 53.6 µM), inactives show at the highest dose activity, negative = inhibition, most hits filed as inhibitors;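 also: Gal4-VP16 expression switched on by copper sulfate through the metallothionein promoter; potency is read from the fitted curve at half-maximal effect; nearly all actives have a fitted effect of over 50% in size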
B2AR arrestin – qHTS assay of beta-arrestin-biased ligands of beta2-adrenergic receptor; beta-arrestin recruitment to beta2AR, cell-based reporter; Beta-2 adrenergic receptor (Homo sapiens), P07550; 0.02% of 330,000 active; Potency, µM (titrated, usually from 46.1 µM), for inactives: at the top dose activation, most hits filed as activators;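 also: potency is read from the fitted curve at half-maximal effect; 0% = DMSO controls and full agonism = EC100 isoproterenol or metaproterenol; nearly all actives have a fitted effect of over 65% in size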
Active calls of the source: *; ? = inconclusive; . = no result given; [ ] = dose if it differs, or a comment. Only some compounds are listed: those with a hit (about 7.5% of all), similar ones and a draw of the others. Unless noted, calls follow the shape of the dose curve; as a rule, active = well fitted curve in the direction sought with a large enough effect; inconclusive = small, poorly fitted or top-dose-only effect, or another doubt; inactive = no such curve, though single readings can be large; an effect the other way counts as inactive or inconclusive. Unless noted, % is scaled to controls: 0 for no effect and ±100 for the full control effect.

SMILES	ELG1 DNA repair	TSHR antag	RORgamma inh	VP16 counter	B2AR arrestin
CCOC(=O)N/N=C/c1c(C)nn(-c2ccccc2Cl)c1Cl	?	14	?	?	0%
Cc1ccc(Cl)cc1NC1=NC(=S)N(C(C)C)C12CCCCC2	-21%	-6	2.8µM*	3.5µM*	-1%
O=C(Nc1cccc([N+](=O)[O-])c1)ONC1=NCCCCC1	7%	-9	-6%	-1%	-1%
O=c1cc(-c2c(F)c(F)c(F)c(F)c2F)oc2ccccc12	-10%	-13	7.9µM*	?	3%
FC(F)(F)Oc1ccc(NC(=S)Nc2ccccc2N2CCOCC2)cc1	?	-2	7.9µM*	?	0%
Cc1cc(C)cc(Nc2nc(-c3ccc(S(=O)(=O)N4CCCC4)cc3)cs2)c1	23µM*	-23	16%[10 µM]	3%	0%
COc1ccc(C)cc1C1=Nc2ccccc2C1(C)C	-1%	7	13µM*	?	0%
O=C(NC(=S)Nc1cc(C(F)(F)F)ccc1N1CCOCC1)c1ccco1	5%	-11	1.4µM*	11µM*	0%
Nc1[nH]c(N=NC(=O)c2ccc(F)cc2)c2ccccc12	?	-9	3.5µM*	14µM*	0%
CO[C@H]1COC(=O)[C@H](C)COC(=O)[C@@H](OCc2ccccc2)/C=C\[C@@H]1C	.	.	-7%[10 µM]	-1%[10 µM]	.
CC1=CC(C)(C)N2C(=O)C3(C(C#N)=C(N)Oc4cc(O)ccc43)c3c(C)c(C)cc1c32 (centres undefined)	2%	21	2.8µM*	-12%	-1%
CC(C)(C)n1[nH]c2c3c(ccc2c1=O)C(=O)c1ccccc1C3=O	-1%	-10	?	-19%	0%
COc1ccccc1C1SCCN1S(C)(=O)=O (centres undefined)	-1%	-8	0%	2%	1%
O=C(Nc1ccc(N2CCN(C(=O)c3cccs3)CC2)c(Cl)c1)c1ccco1	21µM*	-21	?	-2%	-1%
Cc1ccc(-c2csc(Nc3ccccn3)n2)cc1	?	0	26%[1.91 µM]	?	-1%
COC(=O)[C@H](Cc1ccccc1)NC(=O)O[C@@H]1C(=O)c2cc(OC)ccc2O[C@H]1c1ccc(OC)c(Br)c1	2.9µM*	-11	-6%	1%	-2%
Cc1ccc(-c2[nH]ncc2/C=N/n2c(C)nc3ccccc3c2=O)cc1	9.2µM*	4	7%	4%	0%
CC1CCC2C(=O)N3C(CCC(C)[C@H]3c3cccc(N4CCCC4=O)c3)C(=O)N2C1c1cccc(N2CCCC2=O)c1 (some centres undefined)	.	.	11%[10 µM]	-11%[10 µM]	.
CCNC(=S)N/N=C1\C(=O)c2cccc3cccc1c23	3%	-10	3.2µM*	4.5µM*	0%
Cc1sc2nc(CN3CCOCC3)nc(NCCc3ccccc3)c2c1C	?	6	7.1µM*	?	0%
COc1ccc(C(=O)NN=C(Cc2ccccc2)Cc2ccccc2)cc1OC	-21%	-8	11µM*	?	3%
CCc1ccccc1Nc1nn2c(=O)c3ccc(C(=O)NCc4cccs4)cc3nc2s1	.	30	.	.	0%
CO/N=C(/C)CCC(=O)OC[C@@H]1O[C@H](C#Cc2ccccc2)C=C[C@@H]1Oc1ccc(C)cc1	.	.	-8%[10 µM]	6%[10 µM]	.
COc1ccc(CNc2cc(C)nc3ncnn23)c(OC)c1	?	-14	-23%	11µM*	0%
C=CCN1C(=O)C(Cc2ccc(OC)cc2)S/C1=N\N=C\c1cccs1 (centres undefined)	17%	-3	2%	10%	0%
SMILES	ELG1 DNA repair	TSHR antag	RORgamma inh	VP16 counter	B2AR arrestin
CCn1c(C(C)NS(=O)(=O)c2ccc(Cl)cc2)n[nH]c1=S (centres undefined)	1%	9	-31%	0%	0%
COc1ccc(NC(=O)CCS(=O)(=O)c2cccc3nonc23)cc1Cl	12%	5	-9%	14%	0%
Cc1nn(Cc2nc(-c3cccs3)no2)c(C)c1Br	?	-72*	33%	9%	0%
COc1cc(OC)c(NC(=S)Nc2cccc(C(C)=O)c2)cc1Cl	-1%	-15	?	0%	0%
COc1cc2c(cc1OC)C1O[C@](c3ccsc3)(C2)OC2=C1C(=O)CC(C)(C)C2	.	.	15%[10 µM]	-3%[10 µM]	-1%[9.22 µM]
COc1ccc(NC(=S)NC(=O)c2cc3ccccc3o2)c(OC)c1	5%	-6	8.9µM*	-24%	0%
Cc1cccc(-n2c(SCC(=O)N3CC(=O)Nc4ccccc43)nc3ccccc3c2=O)c1C	21µM*	4	?	0%	0%
CC(Oc1ccccc1)C(=O)NNC(=O)c1ccccn1 (centres undefined)	20%	4	7.9µM*	?	-1%
CC(C)Cn1c(N)c(C(=O)COC(=O)c2cc(F)cc(F)c2)c(=O)n(C)c1=O	18µM*	-3	?	-7%	0%
COc1ccc(/C=N/NC(=O)c2cc(-c3ccccc3)nc3ccccc23)cc1O	-5%	-9	-5%	18%	-1%
CCc1cc2cccc(C)c2nc1SCC(=O)N1CCN(C(=O)c2ccco2)CC1	?	-14	-30%	1%	-1%
CCN(c1ccccc1)S(=O)(=O)c1ccc(C(=O)NC2CCN(Cc3ccccc3)CC2)cc1	?	-15	.	.	3%
O=C(CN1CCN(c2ccccn2)CC1)Nc1cccc(Br)c1	1%	9	28%	6%	0%
COc1cccc(C2CCCN2Cc2nc(CCC(C)C)no2)c1 (centres undefined)	3%	16	-26%	-16%	0%
Cn1c(=O)c(C(=S)NC(=O)C2CC2)c(N)n(Cc2ccccc2)c1=O	-8%	-8	1.3µM*	1µM*	5%
CCCCCCC/C=C/C1=CC2(C)CC1(C)C(CCCCCCC)CC2=O (centres undefined)	.	.	-9%[10 µM]	-8%[10 µM]	.
CCC(=O)NC(c1cc(Cl)c2cccnc2c1O)C(C)C (centres undefined)	8.2µM*	-7	.	.	0%
COc1ccccc1/C=N/N1C(=O)C(CC(=O)Nc2ccc([N+](=O)[O-])cc2OC)SC1=Nc1cccc(C)c1C (centres undefined)	5.8µM*	-9	?	-3%	1%
OCC1CCN(Cc2cn(Cc3ccccc3)nc2-c2cc3ccccc3o2)CC1	-13%	10	4%	-11%	-1%
Cc1cc(=O)n2nc(N3CCCC3C(=O)Nc3cccc(Cl)c3C)sc2n1 (centres undefined)	3%	28	16µM*	3%	0%
COc1ccc(NC(=O)c2cccnn2)cc1	?	6	0%	-5%	1%
